mHTT CaM bind: mutant huntingtin-calmodulin interaction inhibitors – biochemical, AlphaScreen, primary screen | P42858 | AlphaScreen His-mHTT/GST-CaM binding, luminescence | inhibition, % at 15 µM | 3.6% of 190,000 active | AID 1671202, 2021;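 note: 0% = both proteins with DMSO and 100% = one protein alone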
Pf apPOL block: Pf-apPOL inhibitors, biochemical, fluorescence; Plasmodium falciparum apicoplast DNA polymerase (apPOL); inhibition, % at 10 µM; 0.25% of 210,000 active; Recombinant Pf-apPOL, molecular beacon fluorescence, 1.5 h
* marks the source's active call; other numbers are inactive results; . = no result shown. Hits are enriched below; roughly 3.6% of the tested compounds scored in any of these assays. Cut-off read from the data, not from the text of the source: active = inhibition above about 50%; inactive = the rest.

SMILES	mHTT CaM bind	Pf apPOL block
O=C(c1ccc(F)cc1)N1CCN(c2ccccc2)CC1	-2	-3
C=CCn1c(SCC(=O)O)nnc1-c1cccs1	50*	-5
Cn1c(=N)n(CC(O)c2ccc(Cl)c(Cl)c2)c2ccccc21 (centres undefined)	3	-5
CC(C)c1ccccc1OCC(O)CNC(C)(C)C (centres undefined)	-4	-9
O=C1c2ccccc2-c2onc3ccc(N4CCOCC4)c1c23	17	-1
Cc1cccc(CN2CCc3nc(N4CCC(C)CC4)ncc3C2)c1	13	-1
COc1ccc(C(=O)N2CCc3cn(C)c4cccc(c34)C2)c(C)c1	30	-2
Cc1ccc(Cl)cc1N1CCN(C(=O)C2CCN(c3ccncc3)CC2)CC1	100*	2
Cc1ccc(C(=O)N2CCCC(c3nc(CCNC(=O)C4CC4)cs3)C2)c(C)c1 (centres undefined)	-3	-2
O=C(Nc1c2c(nn1-c1cccc(Cl)c1)CSC2)c1cccc(Cl)c1	-1	-6
CC1CCCN(S(=O)(=O)c2ccc(C(=O)Nc3nc(-c4ccccn4)cs3)cc2)C1 (centres undefined)	100*	-1
C=CCC1(NCc2ccco2)CCCCC1	-5	.
COc1ccc(Cl)cc1NC(=O)CCN1CCN(C)CC1	0	55*
C=CCn1c(=N)c(C(=O)NCC2CCCO2)cc2c(=O)n3cc(C)ccc3nc21 (centres undefined)	-2	-5
CCOc1cc(/C=C2\SC(=N)NC2=O)ccc1OCc1ccc(Br)cc1	34	3
CCN1C(=O)/C(=C2\C=Cc3ccccc3N2CC)SC1=Nc1ccc(OC)cc1	55*	1
N#CC1=C(N)Oc2n[nH]c(-c3ccccn3)c2C1c1cccc(F)c1 (centres undefined)	15	4
CN1CCCc2cc(CCNS(=O)(=O)c3cccs3)ccc21	51*	-5
COCC(=O)N1CCN(c2nc(C3CC3)nc3sc4c(c23)CCCC4)CC1	-2	0
O=C(Nc1ccccc1F)C(NS(=O)(=O)c1cccs1)c1ccccc1 (centres undefined)	3	-5
O=C(NCCCn1ccnc1)C(=O)Nc1ccc2c(c1)OCCO2	-3	-2
O=C(Nc1cccc(F)c1)c1cc(S(=O)(=O)NCCc2ccccc2)ccc1F	6	-4
COc1ccc(CNC(=O)c2cn3c(n2)CCCC3)cc1OC	0	-6
CCCc1cc(C2CCCN2Cc2cc(Br)ccc2O)no1 (centres undefined)	-14	4
CC1CCC2(CC1)N=C(c1ccccc1)C(=O)N2CC(=O)Nc1cccc(Cl)c1 (centres undefined)	70*	-6
SMILES	mHTT CaM bind	Pf apPOL block
CC(C)(C)c1ccc(C(=O)Nc2c(-c3ccccc3)nc3sccn23)cc1	42	-3
CCC1(C)CC(CCNCc2ccc(OC)c(OC)c2)(c2ccccc2OC)CCO1 (centres undefined)	12	-11
CC1CCN(C(=O)c2ccc3c(c2)CC(=O)N3Cc2cccc(F)c2)CC1	57*	-2
COCC(=O)NC1CCc2[nH]c3c(C)cccc3c2C1 (centres undefined)	10	-2
O=C1Nc2ccc(Br)cc2/C1=C/c1ccccc1Cl	11	-2
COc1ccccc1CNC(=O)c1ccc2[nH]c3c(c2c1)CN(C(C)=O)CC3	28	-2
Cc1nc(CC(=O)NC2CCc3[nH]c4ccc(Cl)cc4c3C2)c(C)s1 (centres undefined)	99*	-1
Cc1cccc(C(=O)N2CCC3(CC2)NC(=O)c2ccc(F)cc2N3C)c1	-7	-4
COc1cccc(C2=NC(C)(C)NC(c3cc(Br)ccc3O)C2)c1 (centres undefined)	100*	-4
COc1ccc(OC)c(CNc2sc3c(c2C(=O)Nc2ccccc2OC)CCC3)c1	82*	4
COc1ccc(C(=O)N2CCC3(C2)C(=O)Nc2ccccc23)cc1OC (centres undefined)	-4	-2
CC(C)C1C(=O)N(Cc2cn(CC3CCCCC3)nn2)CCS(=O)(=O)N1Cc1ccc(-c2ccccc2)cc1 (centres undefined)	30	-4
COC(=O)c1ccc(NC(=O)C(=O)NCC2CCN(Cc3ccco3)CC2)cc1	-9	-10
COc1ccc2nc(C(=O)NCc3ccccc3F)cn2n1	0	-3
COc1ccccc1NC(=O)c1ccc(F)cc1	-6	-2
CC1C(=O)N(Cc2cn(CCC3OCCO3)nn2)CCS(=O)(=O)N1Cc1ccc(-c2ccc(Cl)c(Cl)c2)cc1 (centres undefined)	96*	-16
N#C/C(=C\c1cc2c(cc1Br)OCO2)c1ccc([N+](=O)[O-])cc1	7	3
CN1CCC2(CC1)Oc1ccc(Cl)cc1C1CC(c3ccc(Cl)cc3)=NN12 (centres undefined)	24	.
Cc1nc2ccccn2c(=O)c1NC(=O)Nc1cccs1	2	12
O=C(Cc1cccs1)Nc1cccn2nc(C3CC3)nc12	35	61*
Cc1cc(C)c(OCC(O)Cn2cnc3cc(C)c(C)cc32)c(C)c1 (centres undefined)	85*	2
O=C1OC(c2cccc([N+](=O)[O-])c2)=N/C1=C\c1cccc(Cl)c1Cl	6	-1
O=C(Nc1cccc(OC(F)(F)F)c1)c1cccs1	-13	-4
COc1ccc(NC(=O)c2cc3c(n2C)CCN(Cc2ccc(F)cc2)C3)cc1	99*	-5
CCCCCCC(=O)N1C/C=C\C(c2ccc(OC)cc2)N(Cc2ccc(F)cc2)C(=O)C1 (centres undefined)	62*	-4

From PubChem BioAssay
